Our source for the sensor-assay potency score (higher = more potent) values is the OligoGym collection.
Note: reference of the scale not given here.

In one experiment the target is TUBGCP5. The experiment is described as follows: pooled miR-30 sensor sort-seq; sequence = guide strand. As to conditions: shRNA.
For TAAACTATGAGGAAACTGGGAG, the sensor-assay potency score (higher = more potent) was found to be 0.101. Regarding TACAACTCTATACAGTATCTAC, the sensor-assay potency score (higher = more potent) is -0.752.

TTTTTCTGCAGTACTAACCAGT returned a sensor-assay potency score (higher = more potent) of -0.246. The sequence TTGATCTTGTTCTTCTAACGGT yielded a sensor-assay potency score (higher = more potent) of 0.145. On the same count and under the same terms, under TGGATCATGAACATCATCCAGT stands -0.749. For the sequence TTTGTGGCTGTTGACATCCAAG, the sensor-assay potency score (higher = more potent) was -1.62.

TAACGGTGTCCTGTCTACCTGA came in with a sensor-assay potency score (higher = more potent) of -0.629. Same read-out and setting: for ATCTCTTCCAACTAGCAGCTTT the value was -0.582; for TTCTGTTTTGATCTTGTTCTTC, 0.0443. Consider TTAATCTCTTCCAACTAGCAGC, for which the sensor-assay potency score (higher = more potent) is -0.324.

In turn, TATTGTAGTATCATTATTGATG showed a sensor-assay potency score (higher = more potent) of -0.448. In turn, TAGATAGACGTGAACTATCTTC returned a sensor-assay potency score (higher = more potent) of -0.283.

The target in the next experiment is TULP4. The experiment is described as above. As to conditions: shRNA.
For TTGAAATTTATCCTCTGTGGAG, the sensor-assay potency score (higher = more potent) was -0.662. TAAATTAATATAGTCCATGGAA yielded a sensor-assay potency score (higher = more potent) of -0.711. The sequence TACAGCTGTCGTCTGGTTGGTC gave a sensor-assay potency score (higher = more potent) of -0.0173. Sequence TTTGTCTTATTCAACTTCTTTG gave a sensor-assay potency score (higher = more potent) of -1.04.

Regarding TTAAAGTCACTCAAAGTCCTAG, the sensor-assay potency score (higher = more potent) was 0.213. Sequence TTGTAGAACTTGACCATGGCAC displayed a sensor-assay potency score (higher = more potent) of 0.0563.

On to TTTTATAGATTACTGCACCGAG, for which the sensor-assay potency score (higher = more potent) came out at 0.0761.
